Laboratory results reported in PubChem BioAssay (EPA / NIEHS).
Where “and” joins values, the source holds several entries; their conditions need not be identical. Equal entries are not always repeated. A structure can be active in one record and inactive in another. Calls of active or inactive are those of the source. Rule for the calls: active = hit-call score of the fitted dose curve at least 0.9, where 1 is the maximum; inactive = score below 0.9.

Columns and labels:
[1] = read-out: Interleukin-6 (IL6), IL6 (gene 3569); assay: BSK_CASM3C_IL6: BioMAP Diversity Plus: CASM3C Assay for Interleukin-6 (IL6) Biomarker Activity for (AID 2283040); settings: primary human coronary artery smooth muscle cells; actives raise or lower the signal
[2] = read-out: Tissue plasminogen activator (tPA), PLAT (gene 5327); assay: BSK_BE3C_tPA: BioMAP Diversity Plus: BE3C Assay for Tissue plasminogen activator (tPA) Biomarker Activity (AID 2283041); settings: primary human bronchial epithelial cells; actives raise or lower the signal
Summary of the method: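 ELISA read-out of tPA on human primary bronchial epithelial cells, 24 h post-dosing; bidirectional fit vs DMSO negative control/baseline.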

[3] = read-out: Interleukin-8 (IL8), CXCL8 (gene 3576); assay: BSK_CASM3C_IL8: BioMAP Diversity Plus: CASM3C Assay for Interleukin-8 (IL8) Biomarker Activity (AID 2283042); settings: primary human coronary artery smooth muscle cells; actives raise or lower the signal;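 note: IL-8 protein level quantified by ELISA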
[4] = read-out: Human Leukocyte Antigen - DR isotype (HLADR), HLA-DRA (gene 3122); assay: BSK_CASM3C_HLADR: BioMAP Diversity Plus: CASM3C Assay for Human Leukocyte Antigen - DR isotype (HLADR) Biomarker Activity (AID 2283043); settings: primary human coronary artery smooth muscle cells; actives raise or lower the signal;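 note: cell-surface HLA-DR protein level quantified by ELISA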
[5] = read-out: Macrophage colony-stimulating factor (MCSF), CSF1 (gene 1435); assay: BSK_CASM3C_MCSF: BioMAP Diversity Plus: CASM3C Assay for Macrophage colony-stimulating factor (MCSF) Biomarker Activity (AID 2283044); settings: primary human coronary artery smooth muscle cells; actives raise or lower the signal;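 note: M-CSF protein amount quantified by ELISA after 24 h exposure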
[6] = read-out: Low-density lipoprotein receptor (LDLR), LDLR (gene 3949); assay: BSK_CASM3C_LDLR: BioMAP Diversity Plus: CASM3C Assay for Low-density lipoprotein receptor (LDLR) Biomarker Activity (AID 2283045); settings: primary human coronary artery smooth muscle cells; actives raise or lower the signal;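 note: LDLR protein level on the cell surface quantified by ELISA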
[7] = read-out: Monocyte Chemoattractant Protein-1 (MCP1), CCL2 (gene 6347); assay: BSK_CASM3C_MCP1: BioMAP Diversity Plus: CASM3C Assay for Monocyte Chemoattractant Protein-1 (MCP1) Biomarker Activity (AID 2283046); settings: primary human coronary artery smooth muscle cells; actives raise or lower the signal;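 note: MCP-1 level quantified by ELISA 24 h after dosing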
[8] = BSK_CASM3C_Proliferation: Cell Proliferation Assessment in the BioMAP Diversity Plus: CASM3C Assay (AID 2283047); settings: primary human coronary artery smooth muscle cells;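 note: sulforhodamine B total protein stain as relative cell number at 560 nm; sub-confluent cells exposed 48 h before staining; fitted both ways against DMSO so gain or loss of cell number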
[9] = read-out: Monokine induced gamma interferon (MIG), CXCL9 (gene 4283); assay: BSK_CASM3C_MIG: BioMAP Diversity Plus: CASM3C Assay for Monokine induced gamma interferon (MIG) Biomarker Activity (AID 2283048); settings: primary human coronary artery smooth muscle cells; actives raise or lower the signal;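 note: MIG protein level measured by ELISA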
[10] = read-out: serum amyloid A (SAA), SAA1 (gene 6288); assay: BSK_CASM3C_SAA: BioMAP Diversity Plus: CASM3C Assay for serum amyloid A (SAA) Biomarker Activity (AID 2283049); settings: primary human coronary artery smooth muscle cells; actives raise or lower the signal;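 note: SAA protein level quantified by ELISA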
[11] = BSK_CASM3C_SRB: Viability Assessment in the BioMAP Diversity Plus: CASM3C Assay (AID 2283050); settings: primary human coronary artery smooth muscle cells;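 note: total protein by SRB staining as cytotoxicity measure in parallel cultures; cells exposed to compound for 24 h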
[12] = read-out: Thrombomodulin, THBD (gene 7056); assay: BSK_CASM3C_Thrombomodulin: BioMAP Diversity Plus: CASM3C Assay for Thrombomodulin Biomarker Activity (AID 2283051); settings: primary human coronary artery smooth muscle cells; actives raise or lower the signal;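 note: thrombomodulin protein level measured by ELISA 24 h after dosing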
[13] = read-out: Tissue Factor, F3 (gene 2152); assay: BSK_CASM3C_TissueFactor: BioMAP Diversity Plus: CASM3C Assay for Tissue Factor Biomarker Activity (AID 2283052); settings: primary human coronary artery smooth muscle cells; actives raise or lower the signal;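 note: cell surface tissue factor protein level read by ELISA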
[14] = read-out: Interferon-gamma inducible Protein 10 (IP10), CXCL10 (gene 3627); assay: BSK_hDFCGF_IP10: BioMAP Diversity Plus: hDFCGF Assay for Interferon-gamma inducible Protein 10 (IP10) Biomarker Activity (AID 2283053); settings: primary human foreskin fibroblasts; actives raise or lower the signal
Summary of the method: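 ELISA read-out of IP-10 (CXCL10) from primary human skin fibroblasts, 24 h after compound addition. Gain or loss of signal versus DMSO baseline, bidirectional curve fitting.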

[15] = read-out: Urokinase-type plasminogen activator receptor (uPAR), PLAUR (gene 5329); assay: BSK_CASM3C_uPAR: BioMAP Diversity Plus: CASM3C Assay for Urokinase-type plasminogen activator receptor (uPAR) Biomarker Activity (AID 2283054); settings: primary human coronary artery smooth muscle cells; actives raise or lower the signal;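 note: cell-surface uPAR protein level quantified by ELISA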
[16] = read-out: Vascular cell adhesion molecule 1 (VCAM1), VCAM1 (gene 7412); assay: BSK_CASM3C_VCAM1: BioMAP Diversity Plus: CASM3C Assay for Vascular cell adhesion molecule 1 (VCAM1) Biomarker Activity (AID 2283055); settings: primary human coronary artery smooth muscle cells; actives raise or lower the signal;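 note: VCAM-1 protein level quantified by ELISA on the cells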
[17] = read-out: Collagen III, COL3A1 (gene 1281); assay: BSK_hDFCGF_CollagenIII: BioMAP Diversity Plus: hDFCGF Assay for Collagen III Biomarker Activity (AID 2283056); settings: primary human foreskin fibroblasts; actives raise or lower the signal
Summary of the method: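 Cells: human foreskin fibroblasts, primary. Dosing followed by 24 h incubation, then ELISA for collagen III. Both increases and decreases scored relative to DMSO.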

[18] = read-out: Epidermal growth factor receptor (EGFR), EGFR (gene 1956); assay: BSK_hDFCGF_EGFR: BioMAP Diversity Plus: hDFCGF Assay for Epidermal growth factor receptor (EGFR) Biomarker Activity (AID 2283057); settings: primary human foreskin fibroblasts; actives raise or lower the signal
Summary of the method: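 ELISA readout of EGFR on human dermal fibroblasts (primary foreskin cells), 24 h post-dosing; bidirectional curve fit vs DMSO baseline, gain or loss of signal scored.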

[19] = read-out: Interleukin-8 (IL8), CXCL8 (gene 3576); assay: BSK_hDFCGF_IL8: BioMAP Diversity Plus: hDFCGF Assay for Interleukin-8 (IL8) Biomarker Activity (AID 2283058); settings: primary human foreskin fibroblasts; actives raise or lower the signal
Summary of the method: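 IL-8 levels from compound-treated primary human fibroblasts were read by ELISA at 24 h, with DMSO serving as baseline for bidirectional fitting.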

[20] = BSK_hDFCGF_Proliferation: Cell Proliferation Assessment in the BioMAP Diversity Plus: hDFCGF Assay (AID 2283059); settings: primary human foreskin fibroblasts;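 note: curves fitted for both rise and fall of signal versus DMSO baseline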
Summary of the method: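 Steps: dose primary human dermal fibroblasts (foreskin); […] fix in 10% TCA; stain with 0.1% SRB; read 560 nm; fit gain or loss of signal against DMSO.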

Measured: AC50

C=C(C)C(=O)OCCC(F)(F)C(F)(F)C(F)(F)C(F)(F)C(F)(C(F)(F)F)C(F)(F)F
inactive: all assays above

C=C(C)C(=O)OCC(F)(F)C(F)(F)C(F)(F)C(F)(F)C(F)(F)C(F)(F)C(F)(F)F
inactive: all assays above

O=C(CC(=O)C(F)(F)C(F)(F)F)C(F)(F)F
inactive: all assays above

O[Si](c1ccccc1)(c1ccccc1)c1ccccc1
active: [8] 20 µM | [17] 7.56 µM | [20] 20 µM
inactive: all other assays above

FC(F)(F)C(F)(F)C(F)(F)C(F)(F)C(F)(F)C(F)(F)C(F)(F)C(F)(F)F
inactive: all assays above

CCCCCCC(C)OC(=O)CCCCC(=O)OC(C)CCCCCC (stereo unspecified)
inactive: all assays above

CCCCCCCCCCCCCCCC[N+](C)(C)Cc1ccccc1
active: [1] 3.74 µM | [2] 7.03 µM | [3] 4.79 µM | [4] 2.56 µM | [5] 1.89 µM | [6] 9.64 µM | [7] 3.5 µM | [8] 1.29 µM | [9] 5.11 µM | [10] 2.59 µM | [11] 5.23 µM | [13] 7.36 µM | [14] 2.56 µM | [15] 7.8 µM | [16] 4.2 µM | [17] 0.666 µM | [19] 3.86 µM | [20] 0.59 µM
inactive: [12] | [18]

FC(F)(F)C(F)(F)C(F)(F)C(F)(F)C(F)(F)C(F)(F)C(F)(F)I
inactive: [1] | [2] | [3] | [4] | [5] | [6] | [7] | [8] | [9] | [10] | [11] | [12] | [13] | [14] | [15] | [16] | [17] | [18] | [19] | [20]
active: [20] 2.64 µM

O=S(=O)(O)C(F)(F)C(F)(F)C(F)(F)C(F)(F)C(F)(F)C(F)(F)C(F)(F)F
inactive: all assays above

CCCCCCOC(=O)c1ccccc1O
active: [8] 33.5 µM and 24.5 µM | [14] 38.1 µM and 40.6 µM | [17] 24.5 µM and 16.9 µM | [19] 36.9 µM and 42.9 µM | [20] 15.1 µM and 14.2 µM
inactive: all other assays above

CS(C)(=O)=O
inactive: all assays above

O=S(=O)(OCCOC(F)(F)F)C(F)(F)F
inactive: all assays above

OCC(F)(F)C(F)(F)C(F)(F)C(F)(F)C(F)(F)C(F)F
inactive: all assays above

FC(F)(F)C(F)(F)C(F)(F)C(F)(F)C(F)(F)C(F)(F)CC1CO1 (stereo unspecified)
inactive: all assays above

FC(F)(F)C(F)(F)C(F)(F)N(C(F)(F)C(F)(F)C(F)(F)F)C(F)(F)C(F)(F)C(F)(F)F
inactive: all assays above

O=C(O)C(F)(F)C(F)(F)OC(F)(F)F
inactive: all assays above
